Shown are actives, neighbours in structure and some others; about 13% of the full set was active somewhere.
HCMV inh – human cytomegalovirus inhibition; activity change, negative = inhibition, % at 57.5 µM; 4.5% of 410,000 active; AID 1259415; HFF cells, HCMV-luciferase reporter, 72 h; stronger effect = lower value; in the data active = activity change below about -60%; inconclusive = no clear call, values can overlap the other calls; inactive = above about -39%
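Screen run at 2 compound doses on HFFs infected with reporter HCMV, MOI 1 PFU/cell. Luciferase activity from cell lysates at 72 h post infection gave inhibition relative to buffer-only and Salinomycin wells.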
HCV inh – blocks hepatitis C virus; Huh7.5.1 HCVcc-Cre infection, luciferase reporter, 44 h; Potency, µM (titrated, usually from 41.8 µM), usual class: inhibitors; 3.4% of 340,000 active
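A cell-based infection assay in which seeded cells (1,000 per well) receive test compound after 4 h, are inoculated with HCVcc-Cre at approximately 0.5 moi, and are incubated 44 h before luminescence detection.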
Pf growth 96h – inhibits malaria parasite growth, 96 h; Potency, µM (highest dose often 28.7 µM), actives largely listed as inhibitors; 6.9% of 320,000 active; P. falciparum luciferase reporter growth, 96 h
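Plates of compound plus infected erythrocytes (2% hematocrit, 0.05% parasitemia final) incubate 96 hours, 37 C, 5% CO2. Detection reagent added; reduced luminescence from the parasites' luciferase reporter flags inhibition.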
Pf growth 48h – inhibits P. falciparum growth in the first generation, 48 h; P. falciparum luciferase growth in erythrocytes, 48 h; Potency, µM (doses to about 28.7 µM), usual class: inhibitors; 5.9% of 310,000 active; AID 504832
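Luciferase-expressing parasites in RBCs, 2% Hct / 0.1% parasitemia final; RPMI 1640 + 0.5% Albumax; 37 C, 5% CO2, one generation; luminescence read-out, lower signal = inhibition.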
Each line names hits and unclear results; the compound was inactive in the other large screens. Unless noted, calls follow the shape of the dose curve; as a rule, active = well fitted inhibition curve with a large enough effect; inconclusive = small, poorly fitted or top-dose-only effect, or another doubt; inactive = no such curve, though single readings can be large or run the other way.

CC(=O)c1cccc(NC(=O)C(OC(=O)c2ccccc2NS(=O)(=O)c2cccs2)c2ccccc2)c1 (centres undefined)	HCMV inh -74.6, Pf growth 96h inconclusive, Pf growth 48h inconclusive
O=C(CSc1nnc(CNC(=O)C23CC4CC(CC(C4)C2)C3)n1-c1ccccc1)Nc1ccc(F)cc1	HCV inh inconclusive, Pf growth 96h inconclusive, Pf growth 48h inconclusive
O=C(N/N=C\c1c(O)ccc2ccccc12)c1cncc(Br)c1	HCMV inh -100.2, HCV inh inconclusive, Pf growth 96h 2.33µM, Pf growth 48h 2.94µM
Cc1cn(C)c(CC(=O)Nc2cccc(C#N)c2)c1C(=O)O	none (no result: HCV inh, Pf growth 96h, Pf growth 48h)
COc1cccc(N2C(=O)CSC23C(=O)N(CC(=O)Nc2cc(C)ccc2C)c2ccccc23)c1 (centres undefined)	none (no result: HCV inh, Pf growth 96h, Pf growth 48h)
C[C@@H](CO)NC(=O)c1[nH]cnc1C(=O)Nc1ccc(CNC(=O)OC(C)(C)C)cc1	none (no result: HCV inh, Pf growth 96h, Pf growth 48h)
FC(F)(F)c1cc(-c2cnc3ccc(NCc4ccco4)nn23)cc(C(F)(F)F)c1	none (no result: HCV inh, Pf growth 96h, Pf growth 48h)
CC(C)Cn1c(-c2cc([N+](=O)[O-])ccc2Cl)nc2c1c(=O)[nH]c(=O)n2Cc1ccccc1	HCV inh inconclusive, Pf growth 96h 2.6µM, Pf growth 48h 5.2µM
Cc1cc(NC(=O)CSc2nc3cc(Cl)ccc3o2)no1	Pf growth 48h 8.3µM
Cc1cc(S(=O)(=O)Nc2ccc(-c3ccc(N4CCCCCC4)nn3)cc2)c(C)cc1Cl	none (no result: HCV inh, Pf growth 96h, Pf growth 48h)
O=C(c1ccc(Cl)cc1)N1CCC(C(=O)N2CCN(c3ncccn3)CC2)CC1	Pf growth 96h inconclusive, Pf growth 48h inconclusive
CC(=O)Nc1nonc1-c1nnc(SCc2ccc(F)cc2Cl)n1C	none (no result: HCV inh, Pf growth 96h, Pf growth 48h)
COc1cccc2cc(C(=O)NCc3ccco3)c(=Nc3ccc(C(=O)O)cc3)oc12	HCMV inh -78.3, Pf growth 96h inconclusive (no result: Pf growth 48h)
Cn1c(-c2ccccc2)c(/C=N/NC(=O)c2ccc(O)cc2)c2ccccc21	HCV inh 10µM, Pf growth 96h inconclusive
Oc1cc(Cl)ccc1Oc1ccc(Cl)cc1Cl	Pf growth 96h 6.01µM, Pf growth 48h 9.53µM
CCOc1ccc(-c2nc(CSCC(=O)NCCc3ccc(OCC)c(OCC)c3)c(C)o2)cc1	none (no result: HCV inh, Pf growth 96h, Pf growth 48h)
CNC(=S)N(Cc1ccc(OC)cc1)C1CC(=O)N(c2ccc(Cl)cc2)C1=O (centres undefined)	Pf growth 96h 0.93µM, Pf growth 48h inconclusive
COc1ccc(C(=O)C(C)N(C(=O)c2ccc(Cl)cc2Cl)N2C(=O)C3C4C=CC(C4)C3C2=O)cc1 (centres undefined)	Pf growth 96h inconclusive, Pf growth 48h 7.4µM
Cc1ccccc1N=Nc1c(C)[nH]n(-c2ccccc2)c1=O	none (no result: HCMV inh)
CSc1ccc(COC(=O)c2cc([N+](=O)[O-])ccc2N2CCOCC2)cc1	HCMV inh -83.0, HCV inh inconclusive, Pf growth 96h inconclusive, Pf growth 48h inconclusive
CC(C)CCNC(=O)C1CCN(C(=O)N2CCOc3ccc(Cl)cc32)CC1	none (no result: HCV inh, Pf growth 96h, Pf growth 48h)
CC(=O)NCCn1c(SCC(=O)NCCC(C)C)nc2ccccc2c1=O	none (no result: Pf growth 96h)
Cc1cccc(C)c1NC(=O)C1c2ccccc2OCC(=O)N1CCc1c[nH]c2ccccc12 (centres undefined)	none (no result: HCV inh, Pf growth 96h, Pf growth 48h)
Cc1nc(C(=O)NNC(=O)c2ccc(Cl)cc2)cs1	HCMV inh -100.9, HCV inh inconclusive, Pf growth 96h inconclusive, Pf growth 48h inconclusive
C/C(=N\Nc1nc2ccccc2s1)c1cccs1	none
Cc1cccc(-n2c(C)cc(C(=O)C(=O)Nc3nncs3)c2C)c1	none (no result: HCV inh, Pf growth 96h, Pf growth 48h)
O=C(COC(=O)c1cc([N+](=O)[O-])ccc1N1CCCC1)Nc1ccccc1OC(F)F	HCV inh 13µM, Pf growth 96h inconclusive
C[C@@H]1CN([C@@H](C)CO)C(=O)CCCn2nncc2CO[C@H]1CN(C)CC1CC1	none (no result: HCV inh, Pf growth 96h, Pf growth 48h)
CN(CC(=O)Nc1ccc(Cl)c(Cl)c1)C(=O)C1CCCC1	Pf growth 96h 5.22µM, Pf growth 48h inconclusive
COc1ccc(-n2cc(-c3ccccc3)c3c(N4CCCC(C)C4)ncnc32)cc1 (centres undefined)	none (no result: HCV inh, Pf growth 96h, Pf growth 48h)
COc1ccc(CNS(=O)(=O)c2ccc(F)c(C(=O)Nc3ccccc3OC)c2)cc1	HCMV inh inconclusive, Pf growth 96h 2.3µM
CCS(=O)(=O)c1ccc2oc(SCC(=O)NCCC3=CCCCC3)nc2c1	HCMV inh -103, Pf growth 48h inconclusive (no result: Pf growth 96h)
Nc1ncn([C@@H]2O[C@H](CO)[C@@H](O)[C@H]2O)c(=O)n1	HCMV inh inconclusive
COCCN(C(=O)CCC(=O)Nc1nccs1)C(C(=O)NC(C)(C)C)c1ccc(C)cc1 (centres undefined)	HCMV inh -74
COC(=O)c1ccc(C23CC4(C2)[C@H](CN(CC2CCCCC2)[C@@H]4c2ccccc2)C3c2ccc(Cl)nc2)cc1 (some centres undefined)	Pf growth 96h 9.28µM, Pf growth 48h 9.28µM
O=C(C[n+]1cccc(C(=O)N/N=C/c2ccc(Br)cc2)c1)c1ccccc1	HCV inh inconclusive, Pf growth 48h inconclusive
O[C@@H]1[C@@H](O)C=C2CCN3Cc4cc5c(cc4[C@H]1C23)OCO5 (some centres undefined)	HCMV inh -97.6, HCV inh 3.16µM, Pf growth 96h 0.294µM, Pf growth 48h 0.329µM
Cc1nn(-c2ccccc2)nc1C(=O)Nc1ccccc1C(=O)NCC1CC1	none (no result: HCV inh, Pf growth 96h, Pf growth 48h)
O=C(C(Cc1ccccc1)N1C(=O)c2ccccc2C1=O)N1c2ccccc2CCc2ccccc21 (centres undefined)	HCMV inh -66, HCV inh 10µM, Pf growth 48h inconclusive
C[C@H](N)C(=O)N[C@@H](C)P(=O)(O)O	none (no result: HCMV inh, HCV inh)
O=C(CNCC1CCCCC1)Nc1ccccc1N1CCCCC1	HCMV inh inconclusive, HCV inh 11.2µM, Pf growth 48h inconclusive
Cc1cccc(Nc2cc(Cl)nc(SCC(=O)O)n2)c1C	Pf growth 96h inconclusive (no result: HCV inh)
CC(CCc1ccccc1)NC(=O)CSc1n[nH]c(-c2ccccc2Cl)n1 (centres undefined)	none (no result: HCV inh, Pf growth 96h, Pf growth 48h)
CCOc1ccccc1C(=O)Nc1nn[nH]n1	HCMV inh inconclusive, HCV inh 3.2µM
Fc1ccc(N2CCN(C(c3cccs3)c3nnnn3CCc3ccccc3)CC2)cc1 (centres undefined)	Pf growth 48h 13.1µM
COc1ccccc1CNC(=O)c1cc2c(-c3ccc(Cl)cc3)nn(C)c2s1	none (no result: HCV inh, Pf growth 96h, Pf growth 48h)
CCCCCc1cc(=O)oc2c(C(CCN(CC)CC)c3ccc(OC)cc3)c(OC)cc(OC)c12 (centres undefined)	HCMV inh -81, HCV inh inconclusive, Pf growth 96h 1.9µM, Pf growth 48h 3.3µM
CC1CCN(C(=O)COC(=O)c2cc([N+](=O)[O-])ccc2N2CCOCC2)CC1	Pf growth 96h inconclusive
C/C(CC(=O)Nc1cccc2c1CCCC2)=N\NC(=O)Cc1ccccc1	none
COc1cc2c(cc1OC)[C@@H]1O[C@](CCCCN3C(=O)c4ccccc4C3=O)(C2)Oc2cc(C)n(-c3ccccc3)c(=O)c21	Pf growth 96h inconclusive, Pf growth 48h 1.1µM (no result: HCMV inh, HCV inh)
Cc1cccc(NC(=O)c2ccc3[nH]c(C)cc(=O)c3c2)c1	none (no result: HCV inh, Pf growth 96h, Pf growth 48h)
CCc1cccc(C)c1NC(=O)CCn1nc(C)c2c(C)n(-c3ccccc3)nc2c1=O	none (no result: HCV inh, Pf growth 96h, Pf growth 48h)
O=C(c1ccc(CS(=O)(=O)c2ccc(Br)cc2)o1)N1CCN(c2ccc(F)cc2)CC1	HCV inh inconclusive, Pf growth 96h inconclusive, Pf growth 48h inconclusive
